Laboratory results published in PubChem BioAssay.
For some assays here: Measured potencies and affinities stand elsewhere. Calls of active or inactive are those of the source. Unless noted, no rule for the calls is given here.

Tests used:
[1] = antimalarial activity against Dd2 strain (AID 2302;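 active = growth inhibition above 50% at the single 2 µM test dose, taken to imply half-maximal potency below 2 µM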;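 also: 0% = DMSO untreated growth and 100% = chloroquine plus artemisinin killed control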); settings: P. falciparum Dd2 in RBCs, LDH growth readout, 72 h; at 2 µM; stronger effect = higher value
[2] = HepG2 cytotoxicity, primary screen, cytotoxicity control for P. falciparum antimalarial project, cell-based, ATP luminescence (AID 2303;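 active = inhibition above 50%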;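 also: 0% = DMSO wells and 100% = digitonin-killed cells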); settings: HepG2 viability, 24-48 h, at 10 µM, stronger effect = higher value
[3] = target: L-lactate dehydrogenase (Plasmodium falciparum (isolate CDC / Honduras)) (UniProt Q27743); assay: PfLDH activity inhibition – cell lysate, 3D7 strain, counter-screen for P. falciparum growth inhibition project (AID 2304);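 also: 0% = vehicle and 100% = reference inhibitor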; settings: P. falciparum 3D7 crude extract, LDH APAD/NBT absorbance; at 2 µM; stronger effect = higher value
[4] = inhibition of 3D7 malaria parasite growth – strain 3D7 (AID 2306);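 also: 0% = DMSO wells and 100% = chloroquine plus artemisinin control wells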; settings: P. falciparum 3D7 erythrocytic growth, LDH absorbance, 72 h; at 2 µM; stronger effect = higher value
[5] = target: Calcium-dependent protein kinase 1 (Plasmodium falciparum (isolate 3D7)) (UniProt P62344); assay: PfCDPK1 kinase inhibitors, biochemical, TCAMS library (AID 1159585; cut-off not given, nearly all actives have IC50 up to about 0.98 µM;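 also: inhibitors leave more ATP so luminescence rises with inhibition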); settings: recombinant PfCDPK1, Kinase-Glo ATP depletion luminescence
[6] = target: Plasmodium falciparum protein kinase 6 (PK6, PF3D7_1337100) (UniProt Q8IDW1); assay: PfPK6 kinase inhibitors, biochemical, TCAMS library (AID 1159586); settings: recombinant PfPK6, Kinase-Glo ATP depletion luminescence
[7] = target: Protein kinase 7 (PK7), Plasmodium falciparum 3D7 (PF3D7_0213400) (UniProt Q7YTF7); assay: inhibition of Plasmodium PK7 catalytic activity – biochemical, TCAMS antimalarial set, Kinase-Glo luminescence (AID 1159587); settings: recombinant PfPK7, Kinase-Glo ATP depletion luminescence
[8] = target: Calcium-dependent protein kinase 4 (Plasmodium falciparum (isolate 3D7)) (UniProt Q8IBS5); assay: PfCDPK4 kinase inhibitors, biochemical, TCAMS library (AID 1159588; cut-off not given, nearly all actives have IC50 up to about 0.91 µM); settings: recombinant PfCDPK4, Kinase-Glo ATP depletion luminescence
Sequence of Calcium-dependent protein kinase 4 (Plasmodium falciparum (isolate 3D7)) (Q8IBS5 whole entry, looked up): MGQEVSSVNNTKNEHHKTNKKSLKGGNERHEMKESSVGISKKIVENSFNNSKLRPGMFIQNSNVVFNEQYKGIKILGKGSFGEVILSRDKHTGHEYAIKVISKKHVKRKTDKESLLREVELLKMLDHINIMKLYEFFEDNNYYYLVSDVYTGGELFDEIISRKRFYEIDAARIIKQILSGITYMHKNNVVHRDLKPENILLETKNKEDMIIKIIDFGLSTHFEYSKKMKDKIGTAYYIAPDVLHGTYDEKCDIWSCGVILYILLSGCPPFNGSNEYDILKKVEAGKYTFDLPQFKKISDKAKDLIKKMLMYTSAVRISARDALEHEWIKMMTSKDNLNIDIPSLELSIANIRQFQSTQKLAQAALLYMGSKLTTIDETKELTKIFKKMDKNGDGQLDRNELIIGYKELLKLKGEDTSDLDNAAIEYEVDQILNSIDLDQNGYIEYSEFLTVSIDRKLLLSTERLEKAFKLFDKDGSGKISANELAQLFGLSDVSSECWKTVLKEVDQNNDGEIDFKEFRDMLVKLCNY

Sequence of Protein kinase 7 (PK7), Plasmodium falciparum 3D7 (PF3D7_0213400) (Q7YTF7 1-343): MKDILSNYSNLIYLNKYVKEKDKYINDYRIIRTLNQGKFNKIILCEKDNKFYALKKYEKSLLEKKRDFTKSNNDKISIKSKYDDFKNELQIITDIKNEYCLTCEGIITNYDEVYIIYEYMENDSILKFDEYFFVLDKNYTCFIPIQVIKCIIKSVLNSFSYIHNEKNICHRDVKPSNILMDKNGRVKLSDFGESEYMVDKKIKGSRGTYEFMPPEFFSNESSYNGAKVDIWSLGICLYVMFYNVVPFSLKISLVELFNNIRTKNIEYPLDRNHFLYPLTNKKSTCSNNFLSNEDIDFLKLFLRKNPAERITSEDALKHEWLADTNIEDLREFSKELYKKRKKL
Sequence of Calcium-dependent protein kinase 1 (Plasmodium falciparum (isolate 3D7)) (P62344 whole entry, looked up): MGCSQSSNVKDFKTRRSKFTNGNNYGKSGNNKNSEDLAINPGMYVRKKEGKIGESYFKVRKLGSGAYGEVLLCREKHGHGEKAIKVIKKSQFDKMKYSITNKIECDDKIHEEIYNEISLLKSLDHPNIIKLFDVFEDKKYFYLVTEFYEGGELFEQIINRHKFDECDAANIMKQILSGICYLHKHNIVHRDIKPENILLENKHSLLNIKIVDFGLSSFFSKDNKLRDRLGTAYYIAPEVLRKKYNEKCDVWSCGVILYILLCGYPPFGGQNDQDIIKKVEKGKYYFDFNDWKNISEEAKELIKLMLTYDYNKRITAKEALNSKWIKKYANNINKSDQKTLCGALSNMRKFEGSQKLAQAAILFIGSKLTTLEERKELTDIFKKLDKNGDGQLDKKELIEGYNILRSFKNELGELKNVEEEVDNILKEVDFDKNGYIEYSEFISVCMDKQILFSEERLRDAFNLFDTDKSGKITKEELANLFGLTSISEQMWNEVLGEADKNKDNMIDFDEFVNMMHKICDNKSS
Sequence of L-lactate dehydrogenase (Plasmodium falciparum (isolate CDC / Honduras)) (Q27743 whole entry, looked up): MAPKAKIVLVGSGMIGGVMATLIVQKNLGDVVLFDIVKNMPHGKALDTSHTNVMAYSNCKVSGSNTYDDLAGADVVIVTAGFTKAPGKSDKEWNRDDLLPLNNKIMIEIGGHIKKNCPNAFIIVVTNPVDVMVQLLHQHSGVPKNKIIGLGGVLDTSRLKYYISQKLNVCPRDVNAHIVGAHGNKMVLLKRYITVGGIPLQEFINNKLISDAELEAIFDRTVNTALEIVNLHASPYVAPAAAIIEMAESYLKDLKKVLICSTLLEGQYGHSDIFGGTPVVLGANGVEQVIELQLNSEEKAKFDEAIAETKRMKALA
Sequence of Plasmodium falciparum protein kinase 6 (PK6, PF3D7_1337100) (Q8IDW1 1-305): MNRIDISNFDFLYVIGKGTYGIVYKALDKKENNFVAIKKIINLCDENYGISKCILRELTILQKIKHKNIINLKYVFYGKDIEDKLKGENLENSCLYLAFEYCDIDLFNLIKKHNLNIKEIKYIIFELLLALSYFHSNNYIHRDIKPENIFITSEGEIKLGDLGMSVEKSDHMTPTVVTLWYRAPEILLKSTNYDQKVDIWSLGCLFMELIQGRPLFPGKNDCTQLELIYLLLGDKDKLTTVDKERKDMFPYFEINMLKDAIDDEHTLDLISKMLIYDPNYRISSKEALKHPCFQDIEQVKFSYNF

COc1cccc2c(NCCNc3ccnc4c(OC)cccc34)ccnc12
active: growth inhibition [1] 86% | growth inhibition [4] 93%
inactive: inhibition [2] 11% | inhibition [3] 0% | outcome [5] | outcome [6] | outcome [7] | outcome [8]

CC(C)COc1ccc(Cl)cc1Cc1ccc(-c2nc3ccc(CCN(C)C)cc3[nH]2)o1
active: growth inhibition [4] 92%
inactive: growth inhibition [1] 7% | inhibition [2] 10% | inhibition [3] 3% | outcome [5] | outcome [6] | outcome [7] | outcome [8]

CC(=O)NC1=NC(C)(C)N(OCc2ccc(Cl)c(Cl)c2)C(NC(C)=O)=N1
active: growth inhibition [1] 97% | inhibition [2] 68% | growth inhibition [4] 94%
inactive: inhibition [3] -5% | outcome [5] | outcome [6] | outcome [7] | outcome [8]

Cc1cccc2[nH]c(-c3ccc(-c4cccc(CNCc5ccccc5)c4)cc3)nc12
inactive: inhibition [2] 3% | inhibition [3] -1% | outcome [5] | outcome [6] | outcome [7] | outcome [8]
active: growth inhibition [1] 52% | growth inhibition [4] 102%

COc1ccc(C2CCN(CCCCNC(=O)c3ccc(NC(=O)c4ccc(Cl)cc4)cc3)CC2)c(C)c1
active: growth inhibition [4] 98%
inactive: growth inhibition [1] 35% | inhibition [2] 22% | inhibition [3] 2% | outcome [5] | outcome [6] | outcome [7] | outcome [8]

CCCCCCCCn1ccc(=N)cc1
active: growth inhibition [1] 84% | growth inhibition [4] 91%
inactive: inhibition [2] 49% | inhibition [3] -5% | outcome [5] | outcome [6] | outcome [7] | outcome [8]

c1ccc2[nH]c(Nc3ccc(Nc4nc5ccccc5[nH]4)cc3)nc2c1
inactive: growth inhibition [1] 27% | inhibition [2] -3% | inhibition [3] 1% | outcome [5] | outcome [6] | outcome [7] | outcome [8]
active: growth inhibition [4] 98%

O=C(Nc1cc(Cl)ccc1-n1cncn1)C1(c2ccccc2)CC1
inactive: inhibition [2] 3% | inhibition [3] -2% | outcome [5] | outcome [6] | outcome [7] | outcome [8]
active: growth inhibition [1] 91% | growth inhibition [4] 98%

COc1cc2nc(N(C)CC3COc4ccccc4O3)nc(N)c2cc1OC (stereo not given)
active: growth inhibition [4] 94%
inactive: growth inhibition [1] 26% | inhibition [2] 11% | inhibition [3] -1% | outcome [5] | outcome [6] | outcome [7] | outcome [8]

COc1ccccc1CNC(=O)c1nn(-c2ccc(Cl)cc2)c(=O)c2ccccc12
inactive: inhibition [2] -2% | inhibition [3] 6% | outcome [5] | outcome [6] | outcome [7] | outcome [8]
active: growth inhibition [1] 80% | growth inhibition [4] 101%

Cc1cc(NC(=O)Nc2ccc(C#N)cc2)c2ccccc2n1
inactive: growth inhibition [1] 49% | inhibition [3] -2% | outcome [5] | outcome [6] | outcome [7] | outcome [8]
active: inhibition [2] 88% | growth inhibition [4] 100%

CCOc1ccc(OCC)c(N2CCN(CCCCNC(=O)c3ccc(NC(=O)c4ccc(Cl)cc4)cc3)CC2)c1
inactive: growth inhibition [1] 40% | inhibition [2] 13% | inhibition [3] 1% | outcome [5] | outcome [6] | outcome [7] | outcome [8]
active: growth inhibition [4] 97%

C=CCc1cc(Br)ccc1OCCCOc1c(C)nc(N)nc1N
active: growth inhibition [1] 96% | inhibition [2] 56% | growth inhibition [4] 94%
inactive: inhibition [3] -3% | outcome [5] | outcome [6] | outcome [7] | outcome [8]

Cc1cccc2[nH]c(-c3ccc(-c4cccc(NC(=O)CN5CCN(C)CC5)c4)s3)nc12
inactive: inhibition [2] 7% | inhibition [3] -3% | outcome [5] | outcome [6] | outcome [7] | outcome [8]
active: growth inhibition [1] 51% | growth inhibition [4] 96%

ON=C1c2cc(OCCN3CCCCC3)c(Cl)cc2-c2cc(Cl)c(OCCN3CCCCC3)cc21
inactive: inhibition [3] 5% | outcome [5] | outcome [6] | outcome [7] | outcome [8]
active: growth inhibition [1] 98% | inhibition [2] 99% | growth inhibition [4] 97%

CCN(CC)CCNc1ccnc2[nH]c3ccc(I)cc3c12
active: growth inhibition [1] 95% | growth inhibition [4] 100%
inactive: inhibition [2] 14% | inhibition [3] -1% | outcome [5] | outcome [6] | outcome [7] | outcome [8]

C/C=C/COc1ccc(-c2c(C)[nH]c(C)c(Cl)c2=O)cc1
inactive: inhibition [2] 0% | inhibition [3] 2% | outcome [5] | outcome [6] | outcome [7] | outcome [8]
active: growth inhibition [1] 97% | growth inhibition [4] 97%

CN(C)Cc1ccc(O)c(-c2ccc(C(C)(C)C)cc2)n1
inactive: growth inhibition [1] 25% | inhibition [2] -1% | inhibition [3] -5% | outcome [5] | outcome [6] | outcome [7] | outcome [8]
active: growth inhibition [4] 86%

c1ccc2c(c1)ncc1c3ccccc3[nH]c21
active: growth inhibition [4] 95%
inactive: growth inhibition [1] 36% | inhibition [2] -1% | inhibition [3] -6% | outcome [5] | outcome [6] | outcome [7] | outcome [8]

O=C(Nc1cccc(CN2CCCN(CC3CCCCC3)CC2)c1)c1ccc(Cl)c(Cl)c1
active: growth inhibition [4] 91%
inactive: growth inhibition [1] 15% | inhibition [2] 39% | inhibition [3] 7% | outcome [5] | outcome [6] | outcome [7] | outcome [8]

CC(C)[C@H](NC(=O)c1ccc(O)c(-c2ccc(Cl)c(Cl)c2)c1)C(=O)NCCN1CCCCC1
active: growth inhibition [1] 98% | growth inhibition [4] 99%
inactive: inhibition [2] -6% | inhibition [3] -4% | outcome [5] | outcome [6] | outcome [7] | outcome [8]

Cc1nc(SCC(=O)N2CCCC2=O)c2c(C)c(C)sc2n1
inactive: growth inhibition [1] 0% | inhibition [2] 45% | inhibition [3] 2% | outcome [5] | outcome [6] | outcome [7] | outcome [8]
active: growth inhibition [4] 96%

OC(CNc1ccnc(Nc2cccc(Cl)c2)n1)c1ccccc1C(F)(F)F (stereo not given)
active: growth inhibition [4] 95%
inactive: growth inhibition [1] 36% | inhibition [2] 40% | inhibition [3] 0% | outcome [5] | outcome [6] | outcome [7] | outcome [8]

O=C(/C=C/c1ccc(Cl)c(Cl)c1)NCCCCCN1CCCC(CNS(=O)(=O)c2cccc(C(F)(F)F)c2)C1 (stereo not given)
inactive: growth inhibition [1] 0% | inhibition [3] 5% | outcome [5] | outcome [6] | outcome [7] | outcome [8]
active: inhibition [2] 73% | growth inhibition [4] 92%

N#Cc1cccc(Nc2ncc3c(-c4cccc(NC(=O)Cc5cccc(Cl)c5)c4)c[nH]c3n2)c1
active: growth inhibition [1] 95% | growth inhibition [4] 101%
inactive: inhibition [2] -1% | inhibition [3] -2% | outcome [5] | outcome [6] | outcome [7] | outcome [8]

C=Cc1cc(NC(=O)N2CCc3cc(OC)c(C(F)(F)F)cc32)cc(-c2cccnc2)c1
inactive: growth inhibition [1] 20% | inhibition [2] 7% | inhibition [3] -2% | outcome [5] | outcome [6] | outcome [7] | outcome [8]
active: growth inhibition [4] 92%

CC(C)COc1ccc(Cl)cc1Cc1nc(-c2nc3c(CN4CCN(C)CC4)cccc3[nH]2)cs1
active: growth inhibition [4] 99%
inactive: growth inhibition [1] 30% | inhibition [2] 15% | inhibition [3] -2% | outcome [5] | outcome [6] | outcome [7] | outcome [8]

O=C(Nc1cccc(CN2CCCN(Cc3ccc(F)cc3)CC2)c1)c1cc2ccccc2s1
inactive: growth inhibition [1] 36% | inhibition [2] 29% | inhibition [3] -9% | outcome [5] | outcome [6] | outcome [7] | outcome [8]
active: growth inhibition [4] 91%

O=S(=O)(NCCN1CCCC1)c1ccc(-c2cccc(CNCCc3cccs3)c2)s1
inactive: growth inhibition [1] 44% | inhibition [2] 39% | inhibition [3] -2% | outcome [5] | outcome [6] | outcome [7] | outcome [8]
active: growth inhibition [4] 99%

CCCCCC(=O)N1CCOC(CCN2CCC(c3ccccc3)CC2)(c2ccc(Cl)c(Cl)c2)C1 (stereo not given)
inactive: inhibition [2] 17% | inhibition [3] 1% | outcome [5] | outcome [6] | outcome [7] | outcome [8]
active: growth inhibition [1] 51% | growth inhibition [4] 89%

COc1cccc(NC(=O)[C@H](C)n2c(=O)[nH]c3ccccc3c2=O)c1
active: growth inhibition [1] 92% | growth inhibition [4] 100%
inactive: inhibition [2] 8% | inhibition [3] -3% | outcome [5] | outcome [6] | outcome [7] | outcome [8]

COc1cc2nc(NC3CCN(Cc4ccccc4)CC3)nc(N)c2cc1OC
inactive: growth inhibition [1] 30% | inhibition [2] 27% | inhibition [3] -2% | outcome [5] | outcome [6] | outcome [7] | outcome [8]
active: growth inhibition [4] 101%

CN(C)c1ccc(C=C2SC(=Nc3ccccc3)N(c3ccccc3)C2=O)cc1[N+](=O)[O-]
inactive: inhibition [2] 9% | inhibition [3] 7% | outcome [5] | outcome [6] | outcome [7] | outcome [8]
active: growth inhibition [1] 82% | growth inhibition [4] 96%

CCC(C)NC(=O)CN1CN(c2ccccc2)C2(CCN(C(=O)c3ccc(C(C)(C)C)cc3)CC2)C1=O (stereo not given)
active: growth inhibition [1] 100% | growth inhibition [4] 101%
inactive: inhibition [2] -6% | inhibition [3] -4% | outcome [5] | outcome [6] | outcome [7] | outcome [8]

COc1cccc(CNc2ncc(-c3ccsc3)c(-c3nccs3)n2)c1
active: growth inhibition [1] 82% | growth inhibition [4] 89%
inactive: inhibition [2] 9% | inhibition [3] 3% | outcome [5] | outcome [6] | outcome [7] | outcome [8]

CN(C)CCN(C)Cc1ccc(-c2ccc(NC(=O)c3cccc(C#N)c3)cc2)cc1
inactive: growth inhibition [1] 49% | inhibition [2] 20% | inhibition [3] 2% | outcome [5] | outcome [6] | outcome [7] | outcome [8]
active: growth inhibition [4] 89%

CCOC(=O)c1c[nH]c2c(ccc3ccccc32)c1=O
active: growth inhibition [1] 96% | growth inhibition [4] 96%
inactive: inhibition [2] -5% | inhibition [3] 3% | outcome [5] | outcome [6] | outcome [7] | outcome [8]

CN1CCC(NCc2cccc(-c3nn(C)c4nc(NC5CCCC5)ncc34)c2)CC1
inactive: growth inhibition [1] 44% | inhibition [2] 1% | inhibition [3] -2% | outcome [5] | outcome [6] | outcome [7] | outcome [8]
active: growth inhibition [4] 98%

COc1ccc2nccc([C@@H](O)CN3CCC(NC(=O)/C=C/c4cc([N+](=O)[O-])ccc4OC)CC3)c2c1
active: growth inhibition [1] 76% | growth inhibition [4] 99%
inactive: inhibition [2] 12% | inhibition [3] -1% | outcome [5] | outcome [6] | outcome [7] | outcome [8]

Fc1ccc(NC(=S)NCCc2ccccc2)cc1
inactive: growth inhibition [1] 0% | inhibition [2] -1% | inhibition [3] 3% | outcome [5] | outcome [6] | outcome [7] | outcome [8]
active: growth inhibition [4] 99%
